From ChEMBL document CHEMBL1157539, “Thousands of chemical starting points for antimalarial lead identification” (Nature, 2010)

What was measured:
Format in all cases: functional
[1] = test system: Plasmodium falciparum; assay: GSK_TCMDC: Inhibition of Plasmodium falciparum 3D7 in whole red blood cells, using parasite LDH activity as an index of growth. Test compounds present at 2uM
[2] = test system: Plasmodium falciparum; assay: GSK_TCMDC: Inhibition of Plasmodium falciparum Dd2 in whole red blood cells, using parasite LDH activity as an index of growth. Test compounds present at 2uM
[3] = test system: HepG2; assay: GSK_TCMDC: Percent inhibition of human HepG2 cell line. Test compounds present at 10uM.

Row | Compound | Inhibition [1] [%] | Inhibition [2] [%] | Inhibition [3] [%]
1 | O=C(Nc1ccc(Cl)c(Cl)c1)Nc1ccc2nccc(N3CCN(Cc4ccccc4)CC3)c2c1 | 100 | 100 | 31
2 | O=C(Cc1ccccn1)Nc1cccc(-c2cccc(-c3nc4cc(C(F)(F)F)ccc4[nH]3)c2)c1 | 95 | 22 | 26
3 | CN1CCC(NCc2cccc(-c3cnc(NCc4ccccc4)nc3)c2)CC1.O=C(O)C(F)(F)F | 100 | 67 | 12
4 | Cc1oc(-c2cccc(Oc3ccccc3)c2)nc1CN(Cc1cnn(C)c1)C(C)C | 89 | 61 | 22
5 | Cc1cc(N2CCOCC2)nc2ccc(NC(=O)c3cccc([N+](=O)[O-])c3)cc12 | 97 | 37 | 0
6 | O=C(NCCCCN1CCN(c2cccc3c2OCCO3)CC1)c1ccc(NC(=O)c2cc(Cl)cc(Cl)c2)cc1 | 100 | 89 | 21
7 | O=C(Cc1cccnc1)N(Cc1ccc(-c2ccc(CNCc3cccnc3)cn2)cc1)C1CCN(Cc2ccccc2)CC1.O=C(O)C(F)(F)F | 93 | 6 | 8
8 | O=C(NCCN1CCC(NC(=O)c2ccc(-c3ccccn3)s2)CC1)c1ccc(Cl)c(Cl)c1.O=C(O)C(F)(F)F | 97 | 48 | 24
9 | COc1ccc2nccc([C@@H](O)CN3CCC(NCc4cc5cc(OC(F)(F)F)ccc5[nH]4)CC3)c2c1.O=C(O)C(=O)O | 100 | 82 | 49
10 | O=C(CC(=O)Nc1cc(Cl)cc(Cl)c1)Nc1cc(Cl)cc(Cl)c1 | 95 | 96 | 0
11 | COc1ccc(CNCCCCCCNCc2ccc(OC)c3ccccc23)c2ccccc12.Cl | 100 | 49 | 100
12 | CNS(=O)(=O)c1ccc2c(c1)nc(C1CCN(CC3CCC(NC(=O)/C=C/c4ccc(Cl)c(Cl)c4)CC3)CC1)n2C (centres undefined) | 100 | 96 | 5
13 | Clc1ccc(-c2ccc(CNCCCN3CCCC3)cc2)cc1 | 91 | 21 | 47
14 | COc1cc(CNC[C@@H](O)[C@H](Cc2ccccc2)NC(=O)c2cc(C3CCCC3)cc(N3CCCC3=O)c2)cc(OC)c1.Cl | 97 | 76 | 16
15 | Clc1ccc(-c2ccc(C=NNc3nc(=Nc4ccccc4)[nH]c(=Nc4ccccc4)[nH]3)o2)cc1Cl | 97 | 75 | 1
16 | O=C(/C=C/c1ccc(Br)cc1)NCCCCCN1CCC(c2c[nH]c3ccccc23)CC1 | 99 | 19 | 73
17 | O=C(Nc1ccccc1)c1nn(CCCN2CCC(N3CCCC3)CC2)cc1-c1ccc(Cl)c(Cl)c1 | 100 | 98 | 31
18 | Cc1cccc2nc(O)c([N+](=O)[O-])c(O)c12 | 95 | 0 | 0
19 | CC1(C)CCNc2cc(NC(=O)c3ccc(-c4ncccc4C(F)(F)F)cc3)ccc21.Cl | 97 | 86 | 7
20 | CC(C)CCN1CCC(Oc2ccc(NC(=O)c3cccs3)cc2Cl)C1.O=C(O)C(F)(F)F (centres undefined) | 94 | 93 | 17
21 | Fc1ccc2[nH]c(-c3ccc(-c4ccc(CNCc5ccccc5)cc4)cc3)nc2c1.O=C(O)C(F)(F)F | 100 | 94 | 35
22 | Cc1cccc(NC(=O)c2ccc(C(=O)NC3CCN(CC4CCCCC4)C3)cc2)c1.O=C(O)C(F)(F)F (centres undefined) | 88 | 3 | 17
23 | CCN(CC)CCCC(C)Nc1ccnc2[nH]c3ccccc3c12 (centres undefined) | 82 | 38 | 0
24 | CCc1ccc(CN2CCC(CNC(=O)c3cc(-c4cccc(Cl)c4)cs3)C2)cc1.O=C(O)C(F)(F)F (centres undefined) | 88 | 19 | 27
25 | COC(=O)c1ccccc1COc1ccc(CC2(NC(=O)[C@H](Nc3ccc(C#N)c4ccccc34)C(C)(C)C)CCCC2)cc1 | 95 | 82 | 1
26 | O=C1c2ccccc2C(=O)N1CCOc1c(Br)cc(Br)cc1CNCCCNc1cc(=O)c2ccccc2[nH]1 | 92 | 12 | 10
27 | COc1cc(N(Cc2ccc(F)cc2)C(=O)c2ccc(-c3ccccc3)cc2)ccc1OCCN1CCCC1.Cl | 93 | 4 | 11
28 | CC(=NNC(S)=NCCc1ccccc1)c1ccccn1 | 100 | 99 | 73
